Test results as given in article PMC4552634, “A New Set of Chemical Starting Points with Plasmodium falciparum Transmission-Blocking Potential for Antimalarial Drug Discovery” (PLoS ONE, 2015).
Out of some 13,000 compounds screened, about 3,200 (25%) showed an effect of 50% or more. Some of the results follow.

These molecules were tested on P. falciparum stage V gametocytes. Conditions: 48 h, 5 µM; inhibitor.
Parameters: BacTiter-Glo ATP luminescence viability of purified stage V gametocytes in 384-well plates, per cent inhibition versus DMSO

| SMILES | % Inhibition [%] |
| --- | --- |
| CCCCCCCN1CC[C@@H](C[C@H](N)Cc2ccnc3ccc(OC)cc23)[C@@H](CC)C1 [TCMDC-139827] | 11.08 |
| O=C(NCc1ccc(Cl)c(Cl)c1)[C@H]1CNCCN1C(=O)c1ccccc1 [TCMDC-141240] | 16.71 |
| Cc1cc(-c2ccc(CNCc3ccc(F)cc3)cc2)ccc1S(=O)(=O)NCCN1CCCC1 [TCMDC-132291] | 38.43 |
| O=C(NCCCCN1CCC(c2ccc3c(c2OCC2COCO2)CCCC3)CC1)c1ccc(-c2ccc(C(F)(F)F)cc2)cc1 (stereo not drawn) [TCMDC-138770] | 14.16 |
| S=C(Nc1ccc(Cl)cc1)Nc1ccc(Nc2ccccc2)cc1 [TCMDC-123954] | -65.82 |
| O=C(/C=C/c1ccc(Cl)c(Cl)c1)NCCC1CCC(N2CCC(c3c[nH]c4ccccc34)CC2)CC1 (stereo not drawn) [TCMDC-139823] | 54.15 |
| Cc1cc2nc(-c3ccc(/C=C/C(=O)NCCc4ccccc4)cc3)[nH]c2cc1C [TCMDC-140438] | -13.04 |
| CN1CCN(Cc2cc3cc(NC(=O)/C=C/c4ccc(Cl)cc4)ccc3s2)CC1 [TCMDC-135631] | -73.77 |
| CCN1CCC(N(Cc2ccc(-c3ccc(C(F)(F)F)cc3)cc2)C(=O)Cn2c(CCc3cccc(F)c3F)cc(=O)c3ccc(OCc4ccccc4)cc32)CC1 [TCMDC-141292] | 107.3 |
| CCNc1cc(C(=O)N[C@@H](Cc2ccccc2)[C@H](O)CNCCc2cccc3ccccc23)cc(N2CCCC2=O)c1 [TCMDC-134568] | -9.566 |
| Cn1nc(-c2cccc(CN[C@@H]3CCc4ccc(O)cc43)c2)c2cnc(NC3CCCC3)nc21 [TCMDC-135032] | -0.5073 |
| Cc1cccc2[nH]c(-c3cccc(-c4ccc(NC(=O)CN5CCOCC5)cc4)c3)nc12 [TCMDC-136970] | -20.19 |
| CCc1cc(NC2CCN(C)CC2)nc(Nc2ccc(C)cc2)n1 [TCMDC-133996] | 57.8 |
| CC[C@H]1CN2CC[C@H]1C[C@H]2[C@@H](O)c1cc(OCCCN(C)C)nc2ccc(OC)cc12 [TCMDC-131424] | 22.54 |
| Cc1cnc(C(=O)Nc2cccc(-c3ccc(-c4nc5ccc(F)cc5[nH]4)cc3)c2)cn1 [TCMDC-137029] | 23.15 |
| COc1cccc2[nH]c(NCCCNCc3cc(Br)cc(Br)c3)nc12 [TCMDC-139984] | 1.75 |
| O=C(Nc1ccc(Oc2ccccc2)cc1)N(CCN1CCCC1)Cc1ccc(-c2ccc(CN3CCNCC3)cc2)cc1 [TCMDC-139652] | 103.6 |
| Cn1cncc1C(=O)Nc1cccc(-c2ccc(-c3nc4ccc(C(F)(F)F)cc4[nH]3)cc2)c1 [TCMDC-137064] | -23.15 |
| CC(C)C[C@@H](/C=N/N1CCOC1=O)NC(=O)[C@H](CC(C)C)NC(=O)c1ccc(OCCN2CCOCC2)cc1 [TCMDC-136170] | -12.99 |
| O=C(Nc1cccc(CN2CCCN(Cc3cccc(Cl)c3)CC2)c1)c1ccc(Cl)c(Cl)c1 [TCMDC-141822] | 77.55 |
| Brc1ccsc1-c1nc(NCCC(c2ccccc2)c2ccccc2)no1 [TCMDC-134185] | 1.138 |
| Cc1noc(C)c1-c1ccc2c(Nc3ccccc3C(C)(C)C)c(C(=O)NCc3ccccc3)cnc2c1.Cl [TCMDC-136366] | -19.07 |
| CN1CCN(c2ccnc3ccc(NC(=O)Nc4ccc5ccccc5c4)cc23)CC1 [TCMDC-139343] | -1.403 |

| SMILES | % Inhibition [%] |
| --- | --- |
| CCCCCCCN1C2CCC1CC(CCOc1ccnc3ccc(OC)cc13)C2 (stereo not drawn) [TCMDC-139275] | 73.47 |
| CCCCCn1c(Sc2ccc(C#N)c([N+](=O)[O-])c2)nnc1-c1cccs1 [TCMDC-135585] | 31.33 |
| Cc1cccc2[nH]c(-c3ccc(-c4cccc(NC(=O)Nc5ccc(F)c(F)c5F)c4)cc3)nc12 [TCMDC-133234] | -5.873 |
| CC1(CCCCN2CCC(Cc3ccccc3)CC2)C(=O)Nc2ccccc21 (stereo not drawn) [TCMDC-140796] | 0.5554 |
| O=C(NCc1cccc2ccccc12)c1ccc(CNC2CCN(Cc3ccccc3)CC2)cc1 [TCMDC-140789] | -3.964 |
| Cc1cccc2nc(-c3ccc(-c4ccc(NC(=O)Nc5ccc(Cl)c(Cl)c5)cc4)s3)[nH]c12 [TCMDC-133273] | -52.78 |
| COc1ccc(Cn2c(SCc3ccc(C)cc3)nc3cc(OC)c(OC)cc3c2=N)cc1Cl [TCMDC-125587] | 96.33 |
| CC1CN(c2cnn(Cc3cccc(NC(=O)Nc4ccc(-c5ccccc5)cc4)c3)c(=O)c2Cl)CC(C)N1 (stereo not drawn) [TCMDC-141935] | -13.22 |
| CC[C@H]1CN2CC[C@H]1C[C@H]2[C@H](O)c1cc(/C=C/c2ccc(F)cc2)nc2ccc(OC)cc12 [TCMDC-141367] | 91.47 |
| Cc1cccc(CNc2nc(C)cc(N[C@@H](Cc3ccccc3)C(=O)NCCOc3ccccc3)n2)c1 [TCMDC-134888] | 18.91 |
| Nc1ccc(-c2cnc3[nH]cc(-c4ccc(C(=O)O)cc4)c3c2)cn1 [TCMDC-136383] | 1.916 |
| COc1ccc(-c2cccc(NC(=O)c3cccc(Cl)c3)c2)cc1CN1CCNCC1 [TCMDC-132613] | 106.1 |
| CC(O)C1CCCCN1C(=O)c1ccc(-c2ccc(-c3nc4ccccc4[nH]3)s2)cc1 (stereo not drawn) [TCMDC-132330] | -3.595 |
| CN1CCN(c2cccc(NC(=O)c3ccc(-c4ccc(C#N)cc4)cc3)c2)CC1 [TCMDC-138669] | -26.05 |
| Cc1cc2c(cc1C(F)(F)F)N(C(=O)Nc1cnc(OCCN(C)C)c(C(F)(F)F)c1)CC2 [TCMDC-139848] | 26.2 |
| CCN(CC)CCN(CCN(CC)CC)c1ccc(-c2nc3cc(Cl)c(Cl)cc3[nH]2)cc1 [TCMDC-139329] | 70.38 |
| Cc1cc(C(=O)NC2CCN(Cc3ccccc3)CC2)ccc1-c1nc2cc(Cl)c(Cl)cc2[nH]1 [TCMDC-140081] | 10.28 |
| CC[C@H](C)CNC(=O)c1cncc(-c2ccc(CNCC3CNCCCO3)cc2)c1 (stereo partly drawn) [TCMDC-134269] | 2.096 |
| CC12CC3CC(C)(C1)CC(Nc1nc(N4CCOCC4)nc4ccccc14)(C3)C2 [TCMDC-123862] | -97.33 |
| c1cc(CNC2CCCC2)cc(-c2ccc(CNc3ccc4ncccc4c3)cc2)c1 [TCMDC-140726] | 91.8 |
| Cc1ccc2c(N/N=C/c3ccccc3[N+](=O)[O-])cc(C)nc2c1 [TCMDC-142071] | 26.69 |
| CN1CCC(NCc2ccc(-c3ccc(S(=O)(=O)NCc4ccccc4)s3)cc2)CC1 [TCMDC-132231] | 68.61 |
